Experiments:
Test in all cases: PBM binding z-score (relative to random genomic background probes); higher = stronger binding; sequences stand for … in GC…GCGATTGACAGCGTAGAATGAAGG
[1] = system: RARb homodimer (NR concentration 270 nM)
Outline: (§1)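 Ligand-free nuclear receptor dimers were bound for 1 h to custom Agilent 4×180K protein-binding microarrays. Detection used antibodies against each partner (one per run). Binding z-scores rest on regression-normalized fluorescence, with random background probes as the reference.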

[2] = system: RARg:RXRa (NR concentration 270 nM, RXRa partner concentration 90 nM)
Outline: as §1

[3] = system: RARg homodimer (NR concentration 270 nM)
Outline: as §1

[4] = system: RXRa DBDmut IVT, anti-RXR (DBD mutation: RXRa K156A/R161A, NR concentration 90 nM)
Outline: as §1

[5] = system: RXRa homodimer (NR concentration 180 nM)
Outline: as §1

[6] = system: THRa:RXRa (NR concentration 90 nM, RXRa partner concentration 90 nM)
Outline: as §1

[7] = system: THRa homodimer (NR concentration 90 nM)
Outline: as §1

[8] = system: VDR:RXRa (NR concentration 270 nM, RXRa partner concentration 90 nM)
Outline: as §1

[9] = system: VDR homodimer (NR concentration 270 nM)
Outline: as §1

Sequence | PBM binding z-score [1] | PBM binding z-score [2] | PBM binding z-score [3] | PBM binding z-score [4] | PBM binding z-score [5] | PBM binding z-score [6] | PBM binding z-score [7] | PBM binding z-score [8] | PBM binding z-score [9]
CTACCAAGGTGAACAAGGTCGGTGATTACTATTC | 1.6 | 1.22 | 1.42 | 0.135 | 1.23 | 2.66 | 1.27 | 4.17 | 0.361
GTATATAGGTAATACAAGGTGAAAGTCCGATTGT | 1.06 | 0.647 | 0.697 | 0.401 | 0.751 | 4.18 | 1.48 | 0.822 | 0.367
ACTCTTAGTTGACTTAGGGCAACCGATACGACGC | 1.01 | 0.837 | 0.667 | 0.736 | 0.605 | 1.52 | 0.885 | 0.416 | 0.184
ACTTACAGGTCAACGAGGTTATAGCACGCGTATA | 4.19 | 5.93 | 5.75 | 2.76 | 5.89 | 4.02 | 1.8 | 7.66 | 4.27
TGAATCAGGTTAAAGATCAGGGAACGTGGCGTCG | -7.29e-05 | 0.805 | 0.611 | -0.0911 | 1.71 | 1.04 | -0.365 | 0.238 | -0.0211
TCTTGTAGATCAACAGGAGGATAAGAAAGATCGA | -0.517 | 0.227 | 0.396 | 0.36 | 0.432 | 0.177 | -0.392 | 0.0724 | -0.362
ATCTCTGGGTAACAAGTTCAGTGAAAGAGAGGAC | 1.8 | 1.39 | 1.59 | 0.883 | 0.958 | 1.21 | 1.06 | 2.8 | 2.71
CCTACTGGGCCGAAGGTCATTGATTCCAATGCTC | 3.08 | 2.93 | 2.53 | 0.398 | 3.01 | 1.99 | 0.19 | 2.51 | 1.46
AGTATTAGTTGACTTAGGGCAACCGATACGACGC | 1.29 | 0.595 | 1.02 | 0.0389 | 0.49 | 1.53 | 0.518 | 0.573 | 0.538
ATCTCTAGGTAACATGTTCAGTGAAAGAGAGGAC | 0.187 | 0.668 | 0.705 | 0.0522 | 0.565 | 1.04 | 0.541 | 0.0615 | -0.0529
AGAATGAGGTTACCAACGATCAGGGAAACGCTTG | 0.885 | 1.97 | 1.6 | 1.08 | 2.45 | 2.75 | 0.794 | 1.28 | 0.331
CGTCCAAGGTCAAAGGTCAGTGCAGAGATGACGG | 5.5 | 8.65 | 8.11 | 4.2 | 10 | 4.76 | 3.26 | 6.57 | 4.12
TCAAATAGGTAAACAGGTGAAAGTCCGTAAGTTA | 0.737 | 0.645 | 0.221 | 1.46 | 1.15 | 0.783 | 0.141 | 1.18 | 0.236
CCTAGTGGGCCACGAAAGGTCATTGATTCAGTGA | 4.68 | 4.71 | 4.64 | 0.0516 | 5.09 | 3.82 | 0.453 | 4.05 | 1.99
CGTCCAAGGTAAAGGTCAGTGAAAGAGACTCGAA | 4.43 | 4.58 | 5.49 | 0.687 | 4.48 | 3.2 | 0.7 | 2.43 | 0.765
ATCGAAAGGTCGTGAGATGAGTATACAGAAAGGC | 2.35 | 4.27 | 3.47 | 0.915 | 5.21 | 2.19 | -0.531 | 3.09 | 0.66
CCTACTGGGCCAAAAAGGTTATTGATGCCGATAA | 1.36 | 0.788 | 0.644 | -0.387 | 1.03 | 0.617 | -0.462 | 1.6 | 0.00157
CGTCCAAGGTCAATGCTTGGTCAGTGAAAGCATT | 4.25 | 6.01 | 6.27 | 3.51 | 4.89 | 3.82 | 2.24 | 3.69 | 2.49
TCTTGTAGATCAATAGATGTTAAGAAAGTGCGCT | -0.256 | 0.00708 | 0.206 | 0.767 | 0.395 | -0.118 | -0.769 | 0.468 | -0.147
GCTAGCAGGCCATTTAGGTCACTCAATGACGGGC | 2.27 | 1.47 | 1.75 | 0.101 | 1 | 2.79 | 1.71 | 0.996 | 0.244
ATCGATAGGTCGAGGTGAGTATAGAGAAAGGGAA | 1.05 | 1.68 | 2.13 | -0.314 | 1.47 | 1.63 | 0.0105 | 0.414 | -0.206
CGTCCAAGGTCAAAGGTCAGTCAAGAGATGACGG | 5.67 | 8.89 | 8.17 | 4.11 | 10.3 | 4.85 | 2.87 | 6.84 | 3.58
TACCCTAGGTCAGATCGGGCCAGTATACGCTATA | 2.63 | 2.98 | 3.5 | 0.165 | 1.54 | 4.19 | 0.64 | 1.17 | 0.268
ACAGACAGGTGATGAAGGTAACTCACGCTATCAT | 0.275 | 0.28 | 0.546 | -0.0205 | 0.483 | 0.491 | -0.113 | 0.327 | 0.0793
CCTAGCAGGCCAGGGTCATTCAAGCATTTCGCTT | 2.54 | 2.93 | 1.89 | 1.62 | 3.35 | 2.93 | 0.719 | 3.48 | 2.77
TCATATAGGTAGAAGGTGAAAGTCGGTGTGGTAA | 1.02 | 0.662 | 0.283 | 2.05 | 1.18 | 0.699 | 0.397 | 0.866 | 0.453

Sequence | PBM binding z-score [1] | PBM binding z-score [2] | PBM binding z-score [3] | PBM binding z-score [4] | PBM binding z-score [5] | PBM binding z-score [6] | PBM binding z-score [7] | PBM binding z-score [8] | PBM binding z-score [9]
TTACCAAGGTGACGGTCGTTGATCCCTCTGTAGA | 1.18 | 0.607 | 0.608 | -0.779 | 0.836 | 2.01 | 0.865 | 0.0426 | -0.245
CCTTACCGGTCACGAGGTTATAGCACGACGAGCG | 3.08 | 4.01 | 3.68 | 0.188 | 2.62 | 2.37 | 1.43 | 2.17 | 1.34
ATATGTAGGTTACATCCGGGTCATTCAAGCTATG | 2.89 | 3.76 | 2.1 | 1.48 | 3.24 | 3.88 | 2.61 | 4.17 | 2.99
ACTAGCAGGGCAAGGGTCACTCAAGATTAGTCCG | 3.73 | 4.34 | 3.78 | 0.379 | 4.53 | 2.73 | -0.1 | 2.95 | 1.17
ACAGACAGGTGAGTGAAGGTAACCCAGCTGGACG | 0.564 | 0.107 | 0.469 | -0.852 | 0.562 | 1.63 | 0.00911 | -0.336 | -0.164
GCTGCTAGGTCAACTGATGGTAAGCTAAAGCTCG | 2.98 | 4.25 | 4.92 | 1.14 | 2.73 | 2.9 | 0.776 | 1.23 | -0.0201
CCTAGCAGGCCAGGGTCACGCAAGCATTTCGCTT | 3.51 | 4.73 | 3.74 | 0.0811 | 5.81 | 3.6 | 1.62 | 3.95 | 1.53
CAGCTTAGGTCAGGGCCAGTATAGGAGGAACGTT | 2.93 | 3.26 | 4.25 | 0.68 | 1.75 | 3 | 1.78 | 0.513 | 0.105
GGAACCAGGGCATTCGAGTTGATAGCATGGCGAT | 1.54 | 1.05 | 1.49 | 1.17 | 0.534 | 2.66 | 0.671 | 2.21 | 1.97
ATCGAAAGGTCGTGAGGTGAGTATTCAGAAAGGC | 3.27 | 4.51 | 4.1 | 1.91 | 5.4 | 3.48 | 1.52 | 3.7 | 0.921
GCTTGTAGATCAAGGTTAACAAAGACTAAGCTAA | 0.609 | 0.795 | 0.37 | 0.051 | 1.05 | 1.49 | -0.000318 | 0.333 | -0.118
ATAGAAAGGTCGTGAGGTGAGTATACAGAAAGGC | 3.32 | 4.4 | 4.01 | 1.32 | 5.4 | 3.48 | 1.99 | 3.63 | 1.31
AGTCAAAATTCAGGACGAGGTAACGTAAAGCACG | -0.0538 | 0.203 | 0.422 | -0.303 | 0.601 | 1.99 | 1.64 | -0.107 | 0.0292
TAGCCTAGGTCCTTGGGCCAGTATAGTACGCATC | -0.937 | -0.412 | -0.296 | -1.27 | -0.549 | -0.732 | -1.37 | -0.897 | -1.06
CCGACTGGGGCGTAAGGTTACCATAAGCCAGCCC | 1.23 | 0.788 | 0.295 | -0.36 | 0.979 | 1.92 | 0.973 | 0.154 | -0.426
TCAGACAGGTGAAGGGAACTCAGGTACGCAGTCG | 0.93 | 0.546 | 0.498 | 1.36 | 0.877 | 0.891 | 0.717 | 0.951 | 0.463
ATATGTAGGTTATCGGGTCATTCTGTTTGCGCAT | 2.91 | 3.37 | 2.21 | 1.77 | 3.44 | 3.38 | 2.96 | 3.82 | 3.53
CCTAGCAGGCCAGGGTCGCTCAAGCATTTCGCTT | 0.411 | 0.213 | -0.184 | -0.345 | 0.948 | 1.23 | -0.279 | 0.8 | -0.195
AGAATGAGGTTATACGTAGATCATGGAAGAAAGT | 1.02 | 2.06 | 1.29 | 1.74 | 2.45 | 2.42 | 0.532 | 1.72 | 0.975
TTTTGTAGATCAAAGGTTAAGAAAGCCGAAGCCT | 1.49 | 1.74 | 0.912 | -0.536 | 3.39 | 1.3 | -0.617 | 1.41 | -0.0263
TCATATAGGTAAACGGGTGAAAGTCCGTAAGTTA | 0.485 | 0.423 | 0.128 | 1.05 | 1.03 | 0.421 | -0.157 | 1.16 | 0.053
TCTTGTAGATCCAAGGTTAAGAAAGCCGAAGCCT | 0.743 | 0.336 | 0.0629 | 0.928 | 1.13 | 1.27 | 0.204 | 0.448 | 0.0451
TCATATAGGTAATACAGGTGATAGTCGGCATCTA | 0.0336 | 0.618 | 0.526 | 1.57 | 0.945 | 0.371 | 0.0861 | 1.04 | -0.0181
AGTAAAAGTTCATCTAGGTAACGTAAGATATGCT | 3.63 | 4.68 | 5.23 | 4.63 | 3.77 | 3.05 | 0.0912 | 4.57 | 4.83
CTACCAAGGTGAACAAGGTTGTTGATTACTATTC | 1.02 | 0.783 | 0.877 | 0.73 | 0.747 | 2.05 | 0.944 | 4.05 | 0.267
CGAACTAGGTCAATGACAGGACAGTGAATAGTAA | 2.71 | 4.32 | 4.46 | 1.49 | 2.17 | 2.62 | 0.35 | 1.38 | 0.409

From the supplement of paper PMC6555819
